Results filed as inconclusive are left out. Where a call stands in place of a potency, no number is given. Calls of active or inactive are those of the source. The call rests on the fitted dose curve; in most records, active means well fitted cell-killing curve with a large enough effect; inconclusive means small, poorly fitted or top-dose-only effect, or effect the other way; inactive means flat fitted curve, though single readings scatter.
Test system: CASKI
Assay: Primary qHTS to identify gynecologic anti-cancer compounds using libraries of approved drugs and bioactive compounds (AID 1345084); further: nearly all actives have a fitted effect of over 55% in size
Details: Gynecologic cancer cell panel viability, ATPlite luminescence, 48 h; series mostly up to 57.5 µM
Outline: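 Cell viability after 48 h drug treatment, ATPlite luminescence readout; five doses.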

| Structure (SMILES) | Potency |
| --- | --- |
| CCc1oc2ccccc2c1C(=O)c1cc(Br)c(O)c(Br)c1 | inactive |
| C=C[C@H]1CN2CC[C@H]1C[C@H]2[C@H](O)c1ccnc2ccc(OC)cc12 | inactive |
| CC[C@H](c1ccc(O)cc1)[C@@H](CC)c1ccc(O)cc1 | inactive |
| CCCCC(CC)CN1CN(CC(CC)CCCC)CC(C)(N)C1 (centres undefined) | inactive |
| CO[C@H]1C=CO[C@@]2(C)Oc3c(C)c(O)c4c(O)c(c(/C=N/N5CCN(C)CC5)c(O)c4c3C2=O)NC(=O)/C(C)=C\C=C[C@H](C)[C@H](O)[C@@H](C)[C@@H](O)[C@@H](C)[C@H](OC(C)=O)[C@@H]1C | inactive |
| Cc1cc(CC(=O)O)c(C)n1-c1ccc(Cl)cc1 | inactive |
| O=C1[C@H](CC[C@H](O)c2ccc(F)cc2)[C@@H](c2ccc(O)cc2)N1c1ccc(F)cc1 | inactive |
| C#C[C@]1(O)CC[C@H]2[C@@H]3[C@H](C)CC4=C(CCC(=O)C4)[C@H]3CC[C@@]21C | inactive |
| CC(C)n1c(/C=C/[C@@H](O)C[C@@H](O)CC(=O)O)c(-c2ccc(F)cc2)c2ccccc21 | inactive |
| CC(=O)OCC1=C(C(=O)O)N2C(=O)[C@@H](NC(=O)CSc3ccncc3)[C@H]2SC1 | inactive |
| NCCNC(=O)c1ccc(Cl)cn1 | inactive |
| COc1ccc(CCN(C)CCCN2CCc3cc(OC)c(OC)cc3CC2=O)cc1OC | inactive |
| CC(=O)O[C@]1(C(C)=O)CC[C@H]2[C@@H]3C=C(Cl)C4=CC(=O)CC[C@]4(C)[C@H]3CC[C@@]21C | inactive |
| NC(=O)n1c(O)c(C(=O)c2cccs2)c2cc(Cl)ccc21 | inactive |
| CC(=C(CCOC(=O)C(C)C)SSC(CCOC(=O)C(C)C)=C(C)N(C=O)Cc1cnc(C)nc1N)N(C=O)Cc1cnc(C)nc1N | inactive |
| CCO[C@@H]1O[C@H](C(COCc2ccccc2)OCc2ccccc2)[C@H](OCc2ccccc2)[C@H]1O (some centres undefined) | inactive |
| C=C1c2cccc(O)c2C(O)=C2C(=O)[C@]3(O)C(O)=C(C(N)=O)C(=O)[C@@H](N(C)C)[C@@H]3[C@@H](O)[C@H]12 | inactive |

| Structure (SMILES) | Potency |
| --- | --- |
| CN1CCN(C2=Nc3cc(F)ccc3Cc3ccccc32)CC1 | inactive |
| CC(C)[N+](C)(C)CC(O)COc1cccc2ccccc12 (centres undefined) | inactive |
| O=[N+]([O-])c1ccc(/C=N\O)o1 | inactive |
| C[N+]1(CC2COC(c3ccccc3)(C3CCCCC3)O2)CCCCC1 (centres undefined) | inactive |
| CCN(CC)CCOc1ccccc1C(=O)CCc1ccccc1 | inactive |
| CCCCN=C(N)N=C(N)N | inactive |
| Cc1cc2c(OCC(CNC(C)(C)C)OC(=O)c3ccccc3)cccc2[nH]1 (centres undefined) | inactive |
| c1ccc(CC2=NCCN2)cc1 | inactive |
| CN1CCN(C2=Nc3ccccc3Sc3ccc(Cl)cc32)CC1 | inactive |
| Cc1ccc(O)c([C@H](CCN(C(C)C)C(C)C)c2ccccc2)c1 | inactive |
| C#C[C@]1(O)CC[C@H]2[C@@H]3CCc4cc(OC)ccc4[C@H]3CC[C@@]21C | inactive |
| O=C(CCN1CCN2CCCC2C1)N1c2ccccc2Sc2ccc(Cl)cc21 (centres undefined) | inactive |
| CC(C)(Cc1c[nH]c2ccccc12)NCC(O)COc1ccccc1C#N (centres undefined) | inactive |
| COc1cc(O)c(C(=O)c2ccccc2)cc1S(=O)(=O)O | inactive |
| CCC(CC)(CC(=O)Nc1cccc(/C=C/c2nc(C3CCC3)cs2)c1)C(=O)O | inactive |
| OC[C@H]1O[C@@H](Oc2ccc(O)cc2)[C@H](O)[C@@H](O)[C@@H]1O | inactive |
| O=C(Nc1ccccc1)OCC(CN1CCCCC1)OC(=O)Nc1ccccc1 (centres undefined) | inactive |

— PubChem BioAssay (NCATS)
